Measurements as given in PubChem BioAssay (NCI).
This is part of a sample that, as a whole, favours compounds with a hit. Of some 79,000 tested, about 15% had one in any assay. No stated cut-off is given here; in the data, active means growth inhibition above about 70%; inactive means the rest.

What was measured:
[1] = NCI Yeast Anticancer Drug Screen. Data for the rad50 strain (AID 155);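 further: 0% = growth of vehicle-only cultures of the same strain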; settings: S. cerevisiae rad50 strain growth inhibition; at 50.0 µM; active compounds read high
In short: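 Relative growth inhibition (compound vs vehicle) was measured in yeast with a defined repair-gene alteration.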

[2] = NCI Yeast Anticancer Drug Screen. Data for the mec2-1 strain (AID 157); settings: S. cerevisiae mec2-1 strain, at 50.0 µM, active compounds read high
In short: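 Each compound was tested on mec2-1 yeast, a strain altered in DNA damage repair or cell cycle control. Growth inhibition is reported relative to vehicle.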

[3] = NCI Yeast Anticancer Drug Screen. Data for the sgs1 mgt1 strain (AID 161);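 further: 0% = growth of cultures given vehicle only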; settings: S. cerevisiae sgs1 mgt1 strain, at 50.0 µM, active compounds read high
In short: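 Inhibition of yeast growth, normalised to vehicle-treated controls, is reported for a strain bearing genetic alterations in DNA damage repair.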

[4] = NCI Yeast Anticancer Drug Screen. Data for the cln2 rad14 strain (AID 165);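 further: 0% = growth equal to vehicle treated cultures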; settings: S. cerevisiae cln2 rad14 strain, at 50.0 µM, active compounds read high
In short: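 Test compounds were added to cln2 rad14 yeast cultures; inhibition of growth was then determined by comparison with vehicle treatment.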

[5] = NCI Yeast Anticancer Drug Screen. Data for the bub3 strain (AID 167); settings: S. cerevisiae bub3 mutant strain, at 50.0 µM, active compounds read high
In short: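 Screening used yeast with an engineered genetic alteration affecting cell cycle control. Compound-exposed cultures were compared with vehicle cultures, and reduced growth was taken as inhibition.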

[6] = NCI Yeast Anticancer Drug Screen. Data for the mlh1 rad18 strain (AID 175); settings: S. cerevisiae mlh1 rad18 strain growth inhibition; at 50.0 µM; active compounds read high
In short: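 Inhibition values reflect reduced growth of mutant yeast versus vehicle-treated controls following compound exposure; the mutations affect DNA damage repair.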

Measured: growth inhibition

COc1ccc(-c2oc3ccc(C)cc3c(=O)c2O)cc1
inactive: [1] 6.9% | [2] -8% | [3] -14.8% | [4] 14.8% | [5] -5.7% | [6] -26.8%

Cc1nc(-c2ccccc2)ncc1C(O)CN1CCOCC1 (stereo not given)
inactive: [1] 12.8% | [2] 11.2% | [3] 17.4% | [4] 13.7% | [5] -23% | [6] 6.95%

N=C1N=Nc2nc(C(C(=O)c3cccc4ccccc34)c3nc4n(c3O)C(=N)N=N4)c(O)n21 (stereo not given)
inactive: [1] 19.5% | [2] 1.35% | [3] 14.2% | [4] 22.1% | [5] 0.9% | [6] 26.2%

C/C(=N\N=C(N)N)C(CN(CC(C)C)CC(C)C)C(=O)Nc1ccc(C)cc1C (stereo not given)
inactive: [1] 7.6% | [2] 6.55% | [3] 10.3% | [4] 38.3% | [5] -3.85% | [6] 13.8%

c1ccc(C(N2CCNCC2)N2CCNCC2)cc1
inactive: [1] -2.05% | [2] 8% | [3] 10.1% | [4] -3.6% | [5] -9.3% | [6] 17%

CNC(=O)c1cc2nc3ccccc3c(=O)n2c2ccccc12
inactive: [1] -46.3% | [2] -54% | [3] -25.1% | [4] -20.6% | [5] -7% | [6] -31.1%

COc1cc(C[S+]2CCCC2)c(SC)cc1C[S+]1CCCC1
inactive: [1] 25.4% | [2] 50% | [3] 40.2% | [4] 27.5% | [5] 24.1% | [6] 23.1%

Cc1cccc(C)c1N=Nc1ccc(O)c(CN(C)C)c1
inactive: [1] -6.2% | [2] -14.7% | [3] -12.1% | [4] -3.6% | [5] 22.6% | [6] -8.85%

Cc1nnc2ncccn12
inactive: [1] 31.1% | [2] -10.3% | [3] 8.4% | [4] -0.1% | [5] 0.55% | [6] -42.2%

CCN(CC)CCNc1c2ccc(Cl)cc2nc2c1c(C)nn2C
inactive: [1] -7.05% | [2] 9.15% | [3] 18.9% | [4] 21% | [5] 33.1% | [6] 6.95%

O=C(COCC(=O)N/N=C/c1c(O)ccc2ccccc12)N/N=C/c1c(O)ccc2ccccc12
inactive: [1] -2% | [2] -13% | [3] -5.25% | [4] -8.25% | [5] -1% | [6] 6.9%

COC(=O)c1cccc2ccc3cccc(C=O)c3c12
inactive: [1] -29.4% | [2] 6.6% | [3] -5.9% | [4] -30.8% | [5] 12.2% | [6] -14.5%

O=C1c2ccccc2C(=O)N1CCS(=O)(=O)CCS(=O)(=O)CCN1C(=O)c2ccccc2C1=O
inactive: [1] -0.1% | [2] 4.95% | [3] -14.9% | [4] -37.5% | [5] -0.95% | [6] 4.5%

Cc1ccc(N=Nc2c(O)c3ccccc3[nH]c2=O)c(S(=O)(=O)N(C)C)c1
inactive: [1] 29.7% | [2] -24.2% | [3] -24.9% | [4] 29.6% | [5] -27.2% | [6] -17.5%

CCOC(=O)/C(C#N)=C/NCC1CC1
inactive: [1] -21.8% | [2] -33.5% | [3] 1.6% | [4] 10.6% | [5] -33.2% | [6] -22.6%

O=[N+]([O-])c1ccccc1N=C=S
inactive: [1] 9.5% | [2] -10.3% | [3] -4.05% | [4] -36% | [5] -9.85% | [6] -17.7%

O=C(O)C(CS(=O)(=O)O)S(=O)(=O)O (stereo not given)
inactive: [1] -10.3% | [2] -18.2% | [3] -1.9% | [4] -7.15% | [5] 3.15% | [6] -10.5%

C=C(C(C)C)C1CC1
inactive: [1] 0.25% | [2] -18.2% | [3] -4.25% | [4] 3.5% | [5] -2.6% | [6] -11.8%

COC(=O)OC/C=C\COC(=O)OC
inactive: [1] 5.8% | [2] -4.05% | [3] -13.6% | [4] -11.4% | [5] 4.55% | [6] 13.6%

CC(O)(C#Cc1ccccc1)c1nc2ccccc2s1 (stereo not given)
inactive: [1] 1.2% | [2] -5% | [3] -4.95% | [4] -7.65% | [5] 17.2% | [6] 4.35%
